In PubChem BioAssay one finds z-score and composite z-score data, which are given here for 8 molecules.

Assay [1] is described as follows: compound effects on lung adenocarcinoma cell viability – A549, calcein-AM fluorescence, 48 h, basal, profiling panel (AID 1162). Further: test concentration not given here. The conditions noted are these: higher = more signal.
The nature of assay [2]: compound effects on differentiated 3T3-L1 adipocyte viability – cell-based, 3T3-L1 adipocytes, calcein-AM fluorescence, 48 h, basal, profiling panel (AID 1163). Further: test concentration not given here. The conditions noted are these: 3T3-L1 adipocytes viability, higher = more signal.
Assay [3] can be described thus: compound effects on hepatocellular carcinoma cell viability – HepG2, calcein-AM fluorescence, 48 h, basal, profiling panel (AID 1164). Further: test concentration not given here. The conditions noted are these: higher = more signal.
A short description of assay [4]: compound effects on multiple myeloma cell viability – MM1S, calcein-AM fluorescence, 48 h, basal, profiling panel (AID 1165).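 Further: viability of MM1S multiple myeloma cells under basal unstimulated conditions; test concentration not given here.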 The settings on record: higher = more signal.
Assay [5] is described as follows: calcein-AM signal in unstimulated myeloma cells – cell-based, calcein-AM fluorescence, 48 h, PK04 Diversity Set, profiling panel (AID 1166).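 Further: cells grown under basal conditions without added stimulus; test concentration not given here.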 The conditions noted are these: RPMI8226 myeloma viability, higher = more signal.
A short description of assay [6]: JC-1 mitochondrial signal, unstimulated HepG2 cells – cell-based, JC-1 fluorescence, 24 h, 100 nL compound, profiling panel (AID 1167). Further: test concentration not given here. The conditions noted are these: HepG2 mitochondrial potential, higher = more signal.
Assay [7] is described as follows: JC-1 mitochondrial signal, unstimulated adipocytes – cell-based, JC-1 fluorescence, 3T3-L1 adipocytes, 24 h, 100 nL compound, profiling panel (AID 1168). Further: test concentration not given here. The settings on record: JC-1 mitochondrial fluorescence, higher = more signal, called active from +8 up or from −8 down.
Assay [8] can be described thus: JC-1 mitochondrial signal, unstimulated myeloma cells – cell-based, JC-1 fluorescence, RPMI8226, 24 h, 100 nL compound, profiling panel (AID 1169). Further: test concentration not given here. The settings on record: JC-1 mitochondrial potential fluorescence, higher = more signal.
The nature of assay [9]: JC-1 mitochondrial signal, unstimulated MM1S myeloma – cell-based, JC-1 fluorescence, 24 h, 100 nL compound, profiling panel (AID 1170). Further: test concentration not given here. The settings on record: MM1S mitochondrial potential, higher = more signal.
Assay [10] can be described thus: resazurin metabolic signal in A549 cells – cell-based, resazurin fluorescence, 24 h, PK04 Diversity Set, profiling panel (AID 1171). Further: test concentration not given here. The conditions noted are these: A549 viability, higher = more signal, called active from +8 up or from −8 down. (In general: The colour change of resazurin is a common sign of viable cells or microbes.)
Assay [11] can be described thus: resazurin metabolic signal in HepG2 cells – cell-based, resazurin fluorescence, 24 h, PK04 Diversity Set, profiling panel (AID 1172). Further: test concentration not given here. The settings on record: HepG2 viability, higher = more signal.
Assay [12] can be described thus: budding yeast growth changes without added modifier – OD600, strain BY4716, 24 h, basal condition, primary screen (AID 1173). The settings on record: S. cerevisiae BY4716 growth, OD600, 24 h; higher = more signal, called active from +8 up or from −8 down.
The nature of assay [13]: viability profiling in MM1S myeloma cells – cell-based, resazurin fluorescence, basal, 24 h, PK04 Diversity Set, profiling panel (AID 1174). Further: test concentration not given here. The settings on record: higher = more signal, called active from +8 up or from −8 down.
For assay [14], the target named is Dihydroorotate dehydrogenase (quinone), mitochondrial (Plasmodium falciparum (isolate 3D7)) (UniProt Q08210). Description: inhibition of P. falciparum DHODH – biochemical, C-terminal His tag, absorbance 600 nm, primary screen (AID 1175).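 Further: recombinant parasite enzyme with a five histidine tag at its C terminus; test concentration not given here.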 The conditions noted are these: PfDHODH enzyme, DCIP absorbance 600 nm; higher = more signal, called active from +8 up or from −8 down.

Assay [15] in a line: inhibition of PAO1 biofilm formation – strain PAO1, LB-PBS medium, absorbance 600 nm, primary screen (AID 1176). Further: test concentration not given here. The conditions noted are these: P. aeruginosa PAO1 growth/biofilm, A600, 12 h; higher = more signal.
A short description of assay [16]: growth modulation of vineyard yeast isolate – strain RM11-1a, OD600, basal, 24 h, primary screen (AID 1177).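 Further: cultures grown under basal conditions with no added stressor; test concentration not given here.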 The conditions noted are these: S. cerevisiae RM11-1a growth, OD600, 24 h; higher = more signal, called active from +8 up or from −8 down.
The nature of assay [17]: growth of efflux-deficient E. coli DRC39 – strain DRC39, OD650, 24 h, E. coli filamentation inducers, primary screen (AID 1178).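 Further: growth measured as culture turbidity by optical density at 650 nm; test concentration not given here.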 The conditions noted are these: E. coli DRC39 acrAB, higher = more signal, called active from +8 up or from −8 down.
A short description of assay [18]: growth of efflux-deficient E. coli DRC39 – strain DRC39, OD650, 48 h, E. coli filamentation inducers, primary screen (AID 1179).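 Further: screen aims at cell division blockers that make cells filament.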 The conditions noted are these: E. coli DRC39 delta-acrAB growth, higher = more signal, called active from +8 up or from −8 down.
The nature of assay [19]: viability profiling in RPMI8226 myeloma cells – cell-based, resazurin fluorescence, basal, 24 h, PK04 Diversity Set, profiling panel (AID 1180).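 Further: RPMI8826 multiple myeloma cell line at 5000 cells per well; test concentration not given here.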 The conditions noted are these: higher = more signal.
Assay [20] addresses E3 ubiquitin-protein ligase XIAP (Homo sapiens) (UniProt P98170). Description: small molecules binding XIAP protein – biophysical, small-molecule microarray, fluorescence 635 nm, primary screen (AID 1181).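 Further: score merges 667 nm emission and signal to noise over triplicate slides.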 The conditions noted are these: higher = more signal.

Active and inactive are the calls of the source. Unless noted, how the calls were made is not given here.

Dihydroorotate dehydrogenase (quinone), mitochondrial (Plasmodium falciparum (isolate 3D7)), sequence (Q08210 whole entry, looked up): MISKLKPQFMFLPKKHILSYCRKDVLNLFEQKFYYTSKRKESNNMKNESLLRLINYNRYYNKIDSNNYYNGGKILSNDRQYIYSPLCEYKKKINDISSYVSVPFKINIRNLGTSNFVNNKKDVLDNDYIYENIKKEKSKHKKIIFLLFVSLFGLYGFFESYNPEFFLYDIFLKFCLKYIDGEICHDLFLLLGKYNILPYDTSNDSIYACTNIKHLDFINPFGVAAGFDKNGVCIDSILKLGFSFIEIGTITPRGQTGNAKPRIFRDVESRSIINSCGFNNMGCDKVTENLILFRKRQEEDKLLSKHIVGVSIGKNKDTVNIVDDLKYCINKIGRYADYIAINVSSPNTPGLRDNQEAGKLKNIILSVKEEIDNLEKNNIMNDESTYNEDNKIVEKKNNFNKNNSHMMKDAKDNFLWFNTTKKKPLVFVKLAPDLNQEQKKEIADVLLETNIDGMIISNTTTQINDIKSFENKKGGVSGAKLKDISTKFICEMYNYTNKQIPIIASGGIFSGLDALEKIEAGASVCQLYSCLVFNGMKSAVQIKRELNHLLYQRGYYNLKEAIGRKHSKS
E3 ubiquitin-protein ligase XIAP (Homo sapiens), sequence (P98170 whole entry, looked up): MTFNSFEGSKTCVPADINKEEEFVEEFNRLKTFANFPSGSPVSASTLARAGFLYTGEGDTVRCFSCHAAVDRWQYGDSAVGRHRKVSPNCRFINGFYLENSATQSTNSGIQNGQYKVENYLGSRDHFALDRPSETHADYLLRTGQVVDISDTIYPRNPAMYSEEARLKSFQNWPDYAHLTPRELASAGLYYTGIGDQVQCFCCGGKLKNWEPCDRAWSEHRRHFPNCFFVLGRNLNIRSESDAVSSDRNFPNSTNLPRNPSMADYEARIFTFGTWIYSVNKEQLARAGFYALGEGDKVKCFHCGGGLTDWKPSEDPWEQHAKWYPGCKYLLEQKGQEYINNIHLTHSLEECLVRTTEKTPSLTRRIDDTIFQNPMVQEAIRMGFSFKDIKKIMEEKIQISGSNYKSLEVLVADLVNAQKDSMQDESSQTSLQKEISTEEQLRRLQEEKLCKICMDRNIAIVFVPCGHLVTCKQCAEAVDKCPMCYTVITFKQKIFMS

As for `O=C1[C@H]2[C@H]3[C@H](O)[C@H](O)CC(=NOC[C@@H](O)COCc4ccco4)[C@@H]3CC[C@H]2C(=O)N1Cc1ccc2c(c1)OCO2`, the z-score is 0.751 in assay [1]; 0.0548 in [2]; 0.579 in assay [3]; 0.477 in assay [4]; 0.677 in assay [5]; 1.07 in assay [6]. Further, the z-score in assay [7] is 0.231 (inactive); in assay [8], 0.727; in assay [9], -1.18; in assay [10] it was 0.178 (inactive); in [11], 0.351; in assay [12], 0.182 (inactive). Also, the z-score in [13] was -0.524 (inactive); in assay [15], 0.0578 (inactive); in assay [16], 0.865 (inactive); in assay [17], 0.764 (inactive); in [18], 1.29 (inactive); in assay [19], 0.501. The composite z-score was -0.395 (inactive) in assay [14] and -0.148 in assay [20].

Regarding `O=C1[C@H]2CCn3c(=O)n(-c4ccccc4)c(=O)n3[C@H]2[C@H](O)[C@@H]2O[C@H]12`, the z-score in assay [1] is 0.0313; in assay [2], -0.226; in assay [3] it was -0.352; in assay [4] it was -1.32; in [5], -0.19; in assay [6], -0.237. Moreover, the z-score in assay [7] was -0.169 (inactive); in assay [8], -0.104; in [9], -0.351; in [10], -0.331 (inactive); in assay [11] it was -0.507; in assay [12], -0.251 (inactive). Also, the z-score was -0.468 (inactive) in assay [13]; -0.212 (inactive) in [15]; -0.303 (inactive) in assay [16]; -0.447 (inactive) in assay [17]; -0.489 (inactive) in [18]; -0.579 in assay [19]. In addition, the composite z-score in assay [14] was -0.106 (inactive); in assay [20] it was -0.287.

Take `C[C@H]1CC[C@H]2C(=O)OC(COc3ccc(C(C)(C)C)cc3)CN2[C@@H]1c1ccc(Br)cc1` (stereo not given in full): the z-score in [1] was 2.19; in assay [2] it was 0.193; in assay [3], 0.349; in assay [4], 0.793; in assay [5], 0.253; in assay [6], 0.745. For the same molecule, the z-score in assay [7] is -0.414 (inactive); in assay [8], 0.566; in [9], 0.855; in [10] it was 0.479 (inactive); in assay [11] it was 0.272; in assay [12], -4.88 (inactive). Further, the z-score is 0.283 (inactive) in assay [13]; 1.18 (inactive) in assay [15]; -0.249 (inactive) in [16]; 1.22 (inactive) in assay [17]; 0.662 (inactive) in assay [18]; -0.317 in assay [19]. In addition, the composite z-score in assay [14] is -0.673 (inactive); in assay [20], -0.173.

On to `CC=CC1=C(CO)[C@H](O)[C@H]2O[C@H]2[C@@H]1O`, for which the z-score was -0.37 in [1]; 0.309 in assay [2]; 0.366 in [3]; -0.948 in assay [4]; -0.671 in assay [5]; -0.206 in assay [6]. For the same molecule, the z-score in assay [7] was 0.00909 (inactive); in assay [8] it was -0.225; in assay [9], -0.244; in [10] it was -0.337 (inactive); in [11] it was -0.504; in [12] it was -0.299 (inactive). The z-score is 0.133 (inactive) in assay [13]; -0.102 (inactive) in assay [15]; 0.39 (inactive) in assay [16]; 0.615 (inactive) in assay [17]; -0.442 (inactive) in assay [18]; 0.694 in assay [19]. In addition, the composite z-score was 0.781 (inactive) in assay [14] and -0.204 in assay [20].

As for `C[C@@H]1CC[C@H]2C(=O)O[C@@H](CN=[N+]=[N-])CN2[C@H]1c1ccc(Br)cc1`, the z-score was -3.8 in assay [1]; 0.254 in assay [2]; -4.54 in assay [3]; -3.04 in [4]; -4.07 in assay [5]; -2.08 in assay [6]. For the same molecule, the z-score in assay [7] was -0.62 (inactive); in [8] it was -1.18; in assay [9] it was -1.33; in assay [10] it was -0.487 (inactive); in assay [11], -0.607; in assay [12] it was -3.55 (inactive). In addition, the z-score was -0.74 (inactive) in assay [13]; -0.446 (inactive) in [15]; 4.32 (inactive) in [16]; 0.31 (inactive) in assay [17]; -1.66 (inactive) in assay [18]; -4.06 in assay [19]. Besides, the composite z-score in assay [14] was 5.24 (inactive); in assay [20], -0.0421.

`COc1ccc(OC[C@@H]2CC3[C@@H](c4ccc(Br)cc4)[C@H](C)CC[C@H]3C(=O)O2)cc1` (stereo not given in full): the z-score in [1] was 0.228; in [2], 0.0081; in assay [3] it was 0.139; in assay [4], 0.332; in [5] it was -0.204; in assay [6], -0.96. Moreover, the z-score in assay [7] is 0.533 (inactive); in assay [8], 0.196; in assay [9], 0.0404; in assay [10], 0.582 (inactive); in [11] it was 0.527; in assay [12], -0.845 (inactive). For the same molecule, the z-score in [13] was 0.364 (inactive); in [15], -0.315 (inactive); in assay [16] it was 0.0086 (inactive); in assay [17], -0.941 (inactive); in assay [18], -1.58 (inactive); in assay [19], 1.04. The composite z-score in assay [14] is 0.301 (inactive); in [20], 0.326.

As for `COc1ccc(O[C@H]2C=C[C@@H](c3ccccc3)O[C@@H]2CON=C2c3cc(OC)ccc3O[C@H](c3cccc(OC)c3)[C@H]2O)cc1`, the z-score is 0.344 in assay [1]; -1.17 in [2]; 0.189 in assay [3]; -0.0952 in assay [4]; -1.04 in assay [5]; 0.422 in [6]. Further, the z-score was -2.37 (inactive) in [7]; -0.326 in assay [8]; -0.0381 in assay [9]; -0.142 (inactive) in assay [10]; -0.568 in assay [11]; 0.311 (inactive) in assay [12]. Further, the z-score in assay [13] is -0.89 (inactive); in assay [15] it was 1.53 (inactive); in [16] it was 0.041 (inactive); in assay [17] it was 0.779 (inactive); in [18] it was -0.824 (inactive); in assay [19], -0.387. The composite z-score is 0.586 (inactive) in assay [14] and -0.206 in assay [20].

For the molecule `C#CCCCON=C1[C@H]2CCn3c(=O)n(Cc4cc5c(cc4Cl)OCO5)c(=O)n3[C@H]2[C@H](O)[C@@H]2O[C@H]12`, the z-score is 0.328 in assay [1]; -0.237 in assay [2]; 0.484 in [3]; -0.0822 in assay [4]; 0.644 in assay [5]; -0.663 in [6]. Further, the z-score in [7] was -1.1 (inactive); in assay [8] it was -0.123; in [9], 0.00911; in assay [10], -0.188 (inactive); in assay [11], -0.242; in assay [12], 0.606 (inactive). Also, the z-score in assay [13] is -0.16 (inactive); in assay [15] it was -0.106 (inactive); in [16] it was 0.432 (inactive); in assay [17], 0.313 (inactive); in assay [18] it was -0.506 (inactive); in assay [19] it was 0.0334. For the same molecule, the composite z-score in assay [14] was 0.605 (inactive); in assay [20] it was -0.168.
